Among the data in paper PMC6451091, “NextPBM: a platform to study cell-specific transcription factor binding and cooperativity” are binding signal values, retold here.

In all, about 3,700 sequences were measured (“z-score”: median about 4, highest 2% from about 8.4 on). Many of the other results were omitted from the sample, so the highest values are more common in it than they were.

Test [1] concerns the target PU.1 (IVT) (UniProt P17947 1-270). As to the kind of experiment: protein-binding microarray (PBM); 20 mM HEPES pH 7.9, 100 mM NaCl, 1 mM DTT, 0.2 mg/mL BSA, 0.02% Triton X-100, 2% milk, 0.4 mg/mL salmon testes DNA; 1 h; temperature not stated; high values mean tight binding. The note with it: dsDNA, one strand shown. In short, it runs like this: (§1)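 PU.1, full-length and untagged, came from coupled human in vitro transcription/translation and was bound for 1 h to double-stranded DNA microarrays of 20-bp genomic sites and single-nucleotide variants in HEPES pH 7.9, 100 mM NaCl, 2% milk and salmon testes DNA. After antibody detection, the values were taken as z-scores of scanned fluorescence normalised by linear regression.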

The target is the same in test [2]. The description is as above. The note with it: dsDNA, one strand shown. The gist of the method: as §1
This is another data set of the same source.

In test [1], “GCCTAGCACGAAAACAGGAAGTGACTGTTGTGCTAGGTCTTGATTCGCTTGACGCTGCTG” yielded a binding signal of 8.08 z-score.

Turning to “GCCTAGCACGAAAAAAGGAAGTCAAATTGGTGCTAGGTCTTGATTCGCTTGACGCTGCTG”, the binding signal in test [2] came to 5.97 z-score.

The sequence “GCCTAGCACGAAAAGAGGAAGTGAAATTGGTGCTAGGTCTTGATTCGCTTGACGCTGCTG” showed a binding signal in test [1] of 8.72 z-score.

In test [1], “GCCTAGCACGAAATGAGGAAGTACCTAAAGTGCTAGGTCTTGATTCGCTTGACGCTGCTG” came in with a binding signal of 8.71 z-score.

Turning to “GCCTAGCACGAAGAGAGGAAGTGAAATTGGTGCTAGGTCTTGATTCGCTTGACGCTGCTG”, the binding signal in test [2] was 5.29 z-score.

The sequence “GCCTAGCACGAAAAGAGGAAATGAAATTGGTGCTAGGTCTTGATTCGCTTGACGCTGCTG” returned a binding signal in test [2] of 6.51 z-score.

In test [2], “GCCTAGCACGAAAAGAGGAAATGAGAGAGGTGCTAGGTCTTGATTCGCTTGACGCTGCTG” yielded a binding signal of 5.36 z-score.

In turn, “GCCTAGCACGAAATGAGGAAGTGTAAACAGTGCTAGGTCTTGATTCGCTTGACGCTGCTG” registered a binding signal in test [1] of 7.49 z-score.

For the sequence “GCCTAGCACGAAATGAGGAAGTTGAGAGCGTGCTAGGTCTTGATTCGCTTGACGCTGCTG”, the binding signal in test [1] stood at 8.36 z-score.

“GCCTAGCACGAAAAGAGGAAGTCAAATTGGTGCTAGGTCTTGATTCGCTTGACGCTGCTG” came in with a binding signal in test [1] of 8.37 z-score.

“GCCTAGCACGAAATGAGGAAGTTGGTGCTGTGCTAGGTCTTGATTCGCTTGACGCTGCTG” yielded a binding signal in test [1] of 8.11 z-score.

Sequence “GCCTAGCACGAAATGAGGAAGTGATTAGGGTGCTAGGTCTTGATTCGCTTGACGCTGCTG” returned a binding signal in test [1] of 8.13 z-score.

In test [2], “GCCTAGCACGAAGAGAGGAAGTCAAATTGGTGCTAGGTCTTGATTCGCTTGACGCTGCTG” had a binding signal of 4.29 z-score.

For the sequence “GCCTAGCACGAAATAGGGAAGTGTGAGTTGTGCTAGGTCTTGATTCGCTTGACGCTGCTG”, the binding signal in test [1] is 6.74 z-score.

With “GCCTAGCACTGAGAGGGGAAGTGGCAGCTGTGCTAGGTCTTGATTCGCTTGACGCTGCTG”, in test [2], the binding signal was determined as 4.01 z-score.

As for “GCCTAGCACTGGAGGAGGAACTGAAATACGTGCTAGGTCTTGATTCGCTTGACGCTGCTG”, the binding signal in test [1] stood at 2.94 z-score.

Sequence “GCCTAGCACTGAAAGGGGAAGTCAGATAGGTGCTAGGTCTTGATTCGCTTGACGCTGCTG” displayed a binding signal in test [2] of 6.45 z-score.

On to “GCCTAGCACCAAATGAGGAACTGATGCGAGTGCTAGGTCTTGATTCGCTTGACGCTGCTG”, for which the binding signal in test [1] was 6.15 z-score.

Consider “GCCTAGCACCAAAGGAGGAACTGAAACCAGTGCTAGGTCTTGATTCGCTTGACGCTGCTG”, for which the binding signal in test [2] was 3.2 z-score.

Take “GCCTAGCACTGAAAGGGGAAGTGGGTGCCGTGCTAGGTCTTGATTCGCTTGACGCTGCTG”: the binding signal in test [2] is 6.37 z-score.

“GCCTAGCACCGAAAGGGGAAGTGCTAAGCGTGCTAGGTCTTGATTCGCTTGACGCTGCTG” showed a binding signal in test [1] of 6.82 z-score.

With “GCCTAGCACGGAAAGAGGAAGTCAAATTGGTGCTAGGTCTTGATTCGCTTGACGCTGCTG”, in test [1], the binding signal was 7.8 z-score.

“GCCTAGCACGAAAAGAGGAAGTCAATTTGGTGCTAGGTCTTGATTCGCTTGACGCTGCTG” yielded a binding signal in test [1] of 8.54 z-score.

“GCCTAGCACGAAAAGAGGAAGTCAAACTGGTGCTAGGTCTTGATTCGCTTGACGCTGCTG”: the binding signal in test [1] turned out to be 7.89 z-score.

For “GCCTAGCACTACCCTTTAAAAATAGTTCAGTGCTAGGTCTTGATTCGCTTGACGCTGCTG”, the binding signal in test [2] was determined as 0.827 z-score.

In test [1], “GCCTAGCACAGAGAGAGGAAGTGATTACAGTGCTAGGTCTTGATTCGCTTGACGCTGCTG” returned a binding signal of 4.98 z-score.

In test [2], “GCCTAGCACTTCAGGGGGAAGTACTGTGTGTGCTAGGTCTTGATTCGCTTGACGCTGCTG” had a binding signal of 3.94 z-score.

In test [2], “GCCTAGCACCACAAGAGGAAGTCCCACAAGTGCTAGGTCTTGATTCGCTTGACGCTGCTG” displayed a binding signal of 3.93 z-score.

As to “GCCTAGCACTCCAGGAGGAACTACTGTGTGTGCTAGGTCTTGATTCGCTTGACGCTGCTG”, the binding signal in test [1] worked out at 2.59 z-score.

In turn, “GCCTAGCACAGAAAGAGGAAGTGTAAAAAGTGCTAGGTCTTGATTCGCTTGACGCTGCTG” registered a binding signal in test [1] of 8.57 z-score.

As to “GCCTAGCACAGGAAGAGGAAGAGGAAGAAGTGCTAGGTCTTGATTCGCTTGACGCTGCTG”, the binding signal in test [2] was 4.95 z-score.

“GCCTAGCACACAGAGAGGAAGTAGATAAAGTGCTAGGTCTTGATTCGCTTGACGCTGCTG”: the binding signal in test [2] stood at 4.75 z-score.

“GCCTAGCACAGAGAGGGGAAGTGACTTGCGTGCTAGGTCTTGATTCGCTTGACGCTGCTG” returned a binding signal in test [1] of 4.95 z-score.

Take “GCCTAGCACAGAAAGAGGAAGTCCTCTCTGTGCTAGGTCTTGATTCGCTTGACGCTGCTG”: the binding signal in test [1] was 8.3 z-score.

With “GCCTAGCACAGAAAGGGGAAGTGACTTGCGTGCTAGGTCTTGATTCGCTTGACGCTGCTG”, in test [1], the binding signal was found to be 8.13 z-score.

In turn, “GCCTAGCACAGAAAGAGGAAGTTGGCTCTGTGCTAGGTCTTGATTCGCTTGACGCTGCTG” had a binding signal in test [1] of 8.56 z-score.

In test [2], “GCCTAGCACAGAGAGAGGAAGTGAGCTCTGTGCTAGGTCTTGATTCGCTTGACGCTGCTG” returned a binding signal of 4.31 z-score.

In turn, “GCCTAGCACAGAGAGAGGAAGTGAAAGTAGTGCTAGGTCTTGATTCGCTTGACGCTGCTG” gave a binding signal in test [2] of 4.81 z-score.

“GCCTAGCACAGAAAGAGGAACTGAAAAGTGTGCTAGGTCTTGATTCGCTTGACGCTGCTG” yielded a binding signal in test [1] of 6.62 z-score.

On to “GCCTAGCACAGAAAGAGGAAGTAGATATTGTGCTAGGTCTTGATTCGCTTGACGCTGCTG”, for which, in test [1], the binding signal was 8.76 z-score.

On to “GCCTAGCACAGAAAGAGGAAGTGACTTGCGTGCTAGGTCTTGATTCGCTTGACGCTGCTG”, for which the binding signal in test [1] turned out to be 8.54 z-score.
